Most compounds without a hit are left out; they make up all but 4.1% or so of the library.
CHT PAM – human CHT allosteric activation; Q9GZV3; CHT-expressing cells, membrane potential dye, choline EC20; stronger effect = higher value; LV-AA mutant CHT in HEK293 cells; B-score at 10 µM; 310,000 compounds, 0.49% hits;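 active = initial fluorescence not abnormally high and integrated response B-score, plate-corrected, over 3 SD above library mean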
MEKK2 WT-MEK5 – raises or lowers MEK5 binding to wildtype human MEKK2 PB1 domain. bead flow cytometry, Alexa488-MEK5 binding to MEKK2 WT; actives lie on both sides. binding response (% of control), % at 10 µM. 290,000 compounds, 1.1% hits. AID 1531. Q9Y2U5; in the data active = binding response below about 67% or above about 130%
Mot1-301 SUMO – SUMOylation pathway inhibition by Mot1-301 growth rescue; S. cerevisiae Mot1-301 growth rescue, ATP luminescence, 38.5C; percent above DMSO median, 100 means doubled; growth rescue, % at 18.8 µM; 320,000 compounds, 1% hits; AID 2716;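 active = every valid replicate shows activation above 250% relative to neutral control wells; inactive = the rest, any valid replicate at or below 250%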;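 also: OY570 slx delta 5 strain wells were the positive control but not used for scaling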
CHT block – inhibits the human high affinity choline transporter; 310,000 compounds, 0.86% hits; Q9GZV3; CHT-expressing cells, membrane potential dye, choline response; stronger effect = lower value; B-score at 10 µM;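 active = B-score over 3 SD under the library average, and starting fluorescence ratio not unusually high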;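 also: choline stimulus applied at its EC90 after an EC20 pre-addition; B-score computed on integrated fluorescence ratio after choline addition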
MEKK3 PB1 HTS – modulators (inhibitors or enhancers) of MEK5 binding to human MEKK3 PB1 domain; AID 1529; binding response (% of control), % at 10 µM; 290,000 compounds, 1.4% hits; bead-based flow cytometry, Alexa488-MEK5 binding to MEKK3; actives lie on both sides; 0 = blocked by unlabeled MEK5, 100 = vehicle;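 active = binding response more than 3 SD above or below the average of its plate-row segment, actives on both sides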;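 also: Alexa488 bead fluorescence after subtracting the streptavidin-only scavenger bead signal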
MEKK2mut PB1 HTS – signal of MEK5 binding to mutant human MEKK2 PB1 domain. AID 1530. percent response, % at 10 µM. 290,000 compounds, 0.35% hits. bead flow cytometry, Alexa488-MEK5 binding to MEKK2 mutant; in the data active = percent response above about 24%, passing the limit was not always enough
CHT activ conf – human CHT activation, confirmatory screen. shares compounds with CHT PAM. CHT-expressing cells, membrane potential dye fluorescence (FDSS); % of choline EC20–EC90 response window; HEK293 expressing CHT LV-AA mutant; choline added at its EC20. activation, % at 10 µM. 2,500 compounds, 91% hits. AID 504833;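 active = primary screen active, with duplicate mean activation above negative control mean plus 3 SD, cut at about 11% in these data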
HEK293 MP dye – activity in parental HEK293 cells lacking CHT; shares compounds with CHT PAM; membrane potential dye fluorescence (FDSS); measured after EC20 choline addition; ratio readout change at 10 µM, hits read low; 2,500 compounds, 62% hits;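 active = duplicate-averaged ratio beyond 3 SD from buffer wells, up or down, though filed actives are nearly all decreases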
Active calls of the source: *; i = inactive; . = not tested or not shown; ! = not active in a repeat.

SMILES	CHT PAM	MEKK2 WT-MEK5	Mot1-301 SUMO	CHT block	MEKK3 PB1 HTS	MEKK2mut PB1 HTS	CHT activ conf	HEK293 MP dye
Cc1ccc(S(=O)(=O)N2CCC(C(=O)N3Cc4ccccc4C3)CC2)cc1	i	107	3	i	103	4	.	.
CC(C)NC(=O)c1ccc(-c2ccc(Cl)c(C(F)(F)F)c2)o1	i	103	516	i	101	3	.	.
Cc1nn(CCCC(=O)NC(C)c2ccccc2)c(=O)c2nn(-c3ccccc3)c(C)c12 (configuration not stated)	i	101	55	i	99	0	.	.
Cc1cc(S(=O)(=O)NCCCN2CCOCC2)ccc1F	i	107	236	i	105	2	.	.
COc1cc2nc(N3CCN(C(=O)C4CCCO4)CC3)nc(N)c2cc1OC (configuration not stated)	8.3*!	117	-16	i	84	7	43*	-28*
CC(OC(=O)CCC(=O)c1ccc(F)cc1)C(=O)NC1CCCCC1C (configuration not stated)	i	100	-7	i	96	0	.	.
c1ccc(-c2csc(Nc3cccnc3)n2)nc1	i	84	-3	i	82	-9	50*	-55*
C/C(=N\NC(=O)c1ccccc1)c1cccc(Br)c1	i	97	7	i	100	-6	5	i
CN(C)CCN(Cc1ccccc1)S(=O)(=O)c1ccc2c(c1)n(C)c(=O)c(=O)n2C	12*	104	-2	i	107	8	74*	-81*
CCN1CCN(C(=S)Nc2ccc3nc(N4CCN(C)CC4)cc(C)c3c2)CC1	6.9*	102	3	i	97	-1	41*	-34*
CCn1c(=O)c2sccc2n(Cc2cc(C(=O)OC)ccc2OC)c1=O	i	106	-5	i	103	3	36*	i
CSc1ccc(-c2nc(CN(C)C3CCOC3)c(C)o2)cc1 (configuration not stated)	i	98	18	i	98	2	.	.
NC(=O)NC(CC(=O)NNC(=O)c1ccccn1)c1ccccc1Cl (configuration not stated)	.	.	61	.	.	.	.	.
COC(=O)c1c(NC(=O)Cc2cccs2)sc2c1CCC(C)C2 (configuration not stated)	i	97	-7	i	104	1	.	.
CN1CCN(c2nc3c(c(=O)[nH]c(=O)n3C)n2CCCSc2ncccn2)CC1	7.7*	99	41	i	99	-8	46*	-54*
O=C(Nc1ccc(S(=O)(=O)Nc2ccccc2)cc1)c1ccc(CN2CCOCC2)cc1	i	99	-3	i	91	-3	.	.
O=C(NC1CCCCC1)C(c1ccc2ncccc2c1)N(Cc1ccc(F)cc1)C(=O)c1cccs1 (configuration not stated)	i	99	10	i	100	4	31*	i
O=C1c2cc(S(=O)(=O)NCCO)ccc2-c2ccc(S(=O)(=O)NCCO)cc21	i	103	17	i	102	-3	41*	-35*
Cc1ccccc1NS(=O)(=O)c1cc2c3c(c1)C(C)C(=O)N3CCC2 (configuration not stated)	i	103	2	i	102	-2	.	.
COC(=O)c1cc(C(=O)Nc2nnc(CC(C)C)s2)cc([N+](=O)[O-])c1	i	94	-10	i	95	-1	.	.
O=C(COc1cccc(NC(=O)c2ccccc2)c1)c1ccccc1	i	93	3	i	96	-3	.	.
CC1(c2ccc3c(c2)OCCCO3)NC(=O)N(CC(=O)NCCc2ccccc2)C1=O (configuration not stated)	.	.	99	.	.	.	.	.
COc1ccc(-n2c(-c3ccc(Cl)cc3)c[n+]3c2CCc2ccccc2-3)cc1	8.2*	85	-14	i	75	-14	86*	-29*
NC(N)=Nc1nc(-c2ccccc2)c2cc(F)ccc2n1	i	122	-3	i	106	20	29*	-48*
CSCCC(=O)Nc1cc(S(=O)(=O)N2CCOCC2)ccc1N1CCN(C)CC1	i	96	14	i	93	-2	.	.

Screening data: PubChem BioAssay, several laboratories
